# D2 ag-1: activates the human D2 dopamine receptor | P14416 | HEK293 T-REx D2 cells, calcium flux agonist mode | activation, % at 2 µM | actives 0.53% (n = 340,000) | AID 485358;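 active = activation over 3 SD above normal in the single-dose calcium agonist read, cut at about 30% in these data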; also: 0% is about no effect
# Target sequence (P14416 whole entry, looked up): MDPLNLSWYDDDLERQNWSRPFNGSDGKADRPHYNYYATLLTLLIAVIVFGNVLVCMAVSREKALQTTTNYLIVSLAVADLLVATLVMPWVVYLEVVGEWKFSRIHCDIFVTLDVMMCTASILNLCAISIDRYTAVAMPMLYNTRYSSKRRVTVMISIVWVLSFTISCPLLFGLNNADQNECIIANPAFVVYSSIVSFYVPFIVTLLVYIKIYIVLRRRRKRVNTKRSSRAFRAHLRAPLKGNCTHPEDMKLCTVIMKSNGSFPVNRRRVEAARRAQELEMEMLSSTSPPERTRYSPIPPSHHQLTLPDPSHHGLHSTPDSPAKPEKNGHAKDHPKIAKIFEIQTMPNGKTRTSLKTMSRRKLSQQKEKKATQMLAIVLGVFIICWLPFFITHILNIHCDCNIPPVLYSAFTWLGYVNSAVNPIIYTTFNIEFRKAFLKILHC
#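 HEK293 Trex D2 cells, tetracycline-induced, o/n 30 C 5% CO2; no-wash Ca dye, RT 30–90 min; 10-cycle baseline, 23 nl cpd added, kinetic Ca read 180 s; agonist hits = positive Ca response.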
# D2 PAM-1: human D2 receptor positive allosteric modulation; P14416; DiscoveRx D2 beta-arrestin cells, luminescence, 90 min; 100% = 57 uM dopamine signal; potentiation, % (concentration not given with the values); actives 0.23% (n = 360,000); AID 624464; in the data active = potentiation above about 50%; inconclusive = mostly about 30% to 49%
#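 PathHunter D2 cells, attached overnight at 37 deg C, received compound in DMSO plus dopamine at EC20 (50 nM final) for 90 min at 37 deg C. Beta-arrestin recruitment was read as luminescence after 1 h with detection reagent at ambient temperature.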
# D2 ag-2: activates the human D2 dopamine receptor. P14416. DiscoveRx PathHunter D2 beta-arrestin, luminescence, 90 min; 100% = 57 uM dopamine signal. activation, % (concentration not given with the values). actives 0.084% (n = 360,000). AID 624465; in the data active = activation above about 40%; inconclusive = between about 15% and that limit
#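 Agonist mode: compounds alone added to overnight-plated D2 PathHunter cells for 90 min at 37 C, with 57 uM final dopamine (EC100) defining full response. Beta-arrestin recruitment detected by chemiluminescent reagent, read after 1 h at ambient temperature.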
# D2 PAM-2: positive allosteric modulators of human D2 dopamine receptor; actives 0.34% (n = 340,000); HEK293 T-REx D2, calcium flux, EC20 dopamine potentiation; P14416; potentiation, % at 10 µM;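 active = potentiation over 3 SD above the plate norm, cut at about 30% in these data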; also: 0% is about no effect
#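 Cells plated with tetracycline inducer and held overnight at 30 C; calcium dye loaded 30–90 min at room temperature; baseline taken, compound added and read 180 s; EC20 dopamine then added and read 180 s.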
# D2 antag: antagonizes the human D2 dopamine receptor; HEK293 TREx D2 cells, calcium flux, dopamine EC80; inhibition, % at 10 µM; actives 2% (n = 340,000); in the data active = inhibition above about 30%; inactive = below that, where a call was filed; also: 0% is about no effect
#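 HEK293 T-REx D2 cells, tet-induced, calcium dye no-wash. Cpd pintool add, 180 s kinetic, then EC80 DA, 180 s kinetic. Ca flux read.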
# D3 ag: confirmation of human D3 dopamine receptor agonists, beta-arrestin; Potency, µM (top dose mostly 76.9 µM), for inactives: at the highest dose activation, hits mostly activators; actives 4% (n = 2,300); shares compounds with D2 ag-1; DiscoveRx D3 beta-arrestin cells, luminescence, 90 min; AID 720506;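 also: potency is read from the fitted curve at half-maximal effect; 100% = dopamine control response; nearly all actives have a fitted effect of over 70% in size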
# D2 ag-3: activates human D2 dopamine receptor in D3 counterscreen; shares compounds with D2 ag-1; Potency, µM (titrated, usually from 76.9 µM), without a hit: at the top dose activation, actives largely listed as activators; DiscoveRx PathHunter D2 beta-arrestin, luminescence, 90 min; response scale: percent relative to full dopamine signal; actives 5.9% (n = 2,300); also: potency is read from the fitted curve at half-maximal effect; % of control where 0% means no effect; nearly all actives have a fitted effect of over 70% in size
# Starred values were filed as active, the others as inactive; ? = inconclusive; . = no result shown. An excerpt weighted towards active compounds, which were near 2.4% of everything screened. Unless noted, calls follow the shape of the dose curve; as a rule, active = well fitted activation curve with a large enough effect; inconclusive = small, poorly fitted or top-dose-only effect; inactive = flat fitted curve, though single readings scatter.
SMILES,D2 ag-1,D2 PAM-1,D2 ag-2,D2 PAM-2,D2 antag,D3 ag,D2 ag-3
CC1CC(C)CN(CCCNC(=O)Cn2ncc3c(=O)oc4ccccc4c32)C1 (stereo not drawn),1,-11,-9,-6,4,.,.
CC(=O)c1ccc(OCC(O)CN2CCN(Cc3ccccc3)CC2)cc1 (stereo not drawn),9,-3,-7,-3,17,-21%,4%
C=CCC1NCCc2c(Br)cccc21 (stereo not drawn),47*,-11,4,-16,29,-15%,0%
COc1cc(OC)cc(C(=O)N[C@H](C(=O)Nc2ccccc2N2CCOCC2)C(C)C)c1,45*,-4,-1,-20,8,-3%,-3%
Cc1nc2ncnn2c(C)c1CCC(=O)NCCCN1CCN(c2cccc(Cl)c2)CC1,76*,-1,?,-18,72*,9%,?
CCc1ccccc1NC(=S)N1CCN(c2ccccc2F)CC1,15,-15,-4,-1,14,-1%,2%
CC(=O)COC(=O)C1CCN(S(=O)(=O)c2cc([N+](=O)[O-])ccc2Cl)CC1,0,14,-2,-3,-9,.,.
COc1ccc(CC(=O)Nc2nncs2)cc1OC,1,11,1,-5,-8,.,.
CC(=O)NC/C(C)=N\Nc1ccc([N+](=O)[O-])cc1,3,-1,-1,1,3,.,.
Cn1nc(C(F)(F)F)c(-c2ccc(F)cc2)c1NC(=O)c1ccco1,0,-3,1,-3,-6,1%,2%
OC1(Cc2cc(-c3ccccc3)no2)CCN(CCCc2ccccc2)CC1,46*,-4,-1,-28,73*,?,11%
NS(=O)(=O)c1ccc(CCNCC(=O)N2CCC(Cc3ccccc3)CC2)cc1,0,-34,-4,13,.,.,.
COc1ccc(CN2CCN(C(=O)c3ccco3)CC2)cc1OC,86*,?,84*,-23,60*,?,16µM*
CCN1CCc2c(sc(NC(=S)NC(=O)c3ccc(Cl)cc3)c2C(N)=O)C1,44*,-19,-10,-12,-12,-4%,-10%
COc1cccc(NC(=O)CN(C)C(=O)CCC(=O)c2cc(C)sc2C)c1,-1,-10,2,9,-20,-4%,-2%
COC(=O)C1CCN(Cc2cn(Cc3ccccc3)nc2-c2cc3ccccc3o2)CC1,37*,-11,-1,-13,13,-9%,8%
COc1ccc(Nc2nc(C(=O)N3CCc4cc(OC)c(OC)cc4C3)cs2)cc1,-2,4,10,-1,22,.,.
CCn1c(N2CCN(S(=O)(=O)c3ccccc3)CC2)nc2ccccc21,-1,-1,?,19,20,?,19%
Oc1ccccc1C=NCC(O)c1ccccc1 (stereo not drawn),4,11,-1,1,-21,12%,6%
COc1ccc(OC)c(NC(=O)CSc2nc3ccccc3c(=O)n2CCC(=O)NC2CCCCC2)c1,4,.,.,8,.,.,.
Cc1ccc(CNC(=O)COC(=O)c2ccc(Cl)c(N)c2)cc1,-1,-10,-11,8,9,.,.
CC1CCCCN1C(=O)CN1CCC(c2nc3ccc(Cl)cc3[nH]2)CC1 (stereo not drawn),-1,-7,-3,-6,9,.,.
CC1CCN(C(=O)CSc2nc3ccccc3[nH]2)CC1,-1,-15,-2,-15,16,.,.
CC(=O)c1ccc(NC(=O)CN2CCN(c3ccccc3)CC2)cc1,83*,12,?,-23,37*,?,?
COc1cccc(-n2cc(CN(C)Cc3nc(Cc4cccc(F)c4)no3)cn2)c1,16,-3,6,-3,-3,4%,1%
SMILES,D2 ag-1,D2 PAM-1,D2 ag-2,D2 PAM-2,D2 antag,D3 ag,D2 ag-3
Cc1ccc(C2CCN(C(=O)Nc3ccc(C)c(C)c3)C2)cc1 (stereo not drawn),1,.,.,7,.,.,.
Cc1[nH]nc2c1C1(CCN(Cc3ccccc3)CC1)C(C#N)=C(N)O2,.,-7,6,.,.,-1%,-7%
CCc1cccc(N=c2c([N+](=O)[O-])nn(-c3ccc4c(c3)OCCO4)n2O)c1,-2,?,?,0,7,.,.
Cc1ccc(CCNC(=O)c2cc(C)nc3c2c(C)nn3-c2ccc(C)cc2)cc1,0,.,.,2,.,.,.
Cc1ccc(C)c2sc(N3CCN(C(=O)C(C)(C)C)CC3)nc12,2,.,.,7,.,.,.
COCCn1c(-c2ccc(-c3ccccc3Cl)o2)nc2c1c(=O)[nH]c(=O)n2CC(C)C,0,-14,-2,-1,-3,.,.
O=C(Cc1c(F)cccc1Cl)NNC(=O)c1ccncc1,0,-3,8,4,-10,-2%,-1%
CCOC(=O)c1ccc(NC(=O)c2c(NCc3sccc3C)sc3c2CCCCC3)cc1,.,.,.,-8,.,.,.
CC1CCN(C2CCN(S(=O)(=O)c3ccc(F)cc3)CC2)CC1,1,-14,-1,-8,9,.,.
CCOC(=O)c1cnn(-c2cccc(Cl)c2)c1C1CCN(C(=O)OC(C)(C)C)CC1,1,.,.,11,.,.,.
O=C(NCc1n[nH]c(=O)c2ccccc12)C1CC(=O)N(c2ccc(Cl)cc2)C1 (stereo not drawn),5,5,-2,-7,-14,-18%,-3%
Cc1cccc(N(CC(=O)Nc2ccc(Br)cc2)S(C)(=O)=O)c1C,0,.,.,-1,.,.,.
O=C(O)Cc1sc(N/N=C\c2ccncc2)nc1-c1ccccc1,10,2,?,0,-14,?,2%
O=C(Cn1cnc2ccccc2c1=O)NCC(=O)N1CCN(Cc2ccc3c(c2)OCO3)CC1,48*,18,-3,-17,-19,-1%,10%
Cc1ccc(-n2nc(C)c(C(=O)NCCCN3CCN(c4cccc(Cl)c4)CC3)c2-n2cccc2)cc1,8,.,.,-16,.,.,.
Cc1ccc(S(=O)(=O)Nc2ccc3c(c2)nc(CCN2CCN(c4ccccn4)CC2)n3C)cc1,0,-25,7,-6,51*,8%,25%
CC1CCN(c2oc(-c3ccc(COc4ccccc4)o3)nc2C#N)CC1,0,.,.,15,.,.,.
COc1ccccc1NC(=O)CN1CCN(c2ccccc2)CC1,49*,-6,5,-29,39*,-3%,9%
C[C@@H]1CN([C@@H](C)CO)C(=O)c2cc(Br)cnc2O[C@@H]1CN(C)Cc1ccc(Oc2ccccc2)cc1,.,-4,-5,.,.,.,.
N#CCN(C(=O)COC(=O)CCCNC(=O)c1ccc(Cl)cc1)c1ccccc1,0,-10,0,2,-11,-3%,2%

# Bioassay records (PubChem)
